Screening results deposited in PubChem by several laboratories.
KKLEB cytotox = reduces viability of KKLEB cystic fibrosis airway cells. AID 602141. KKLEB CF airway cells viability, ATPlite luminescence, overnight; active compounds read low; cells stimulated with P. aeruginosa culture filtrate. activity change (cytotoxicity), % at 5 µM. 0.36% of 360,000 active;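 active = corrected activity change at or below -50% at 5 µM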
HIF-2a inh = HIF-2a inhibition; AID 624352; 786-0 RCC cells HIF-2a reporter, luciferase luminescence, overnight; 0.72% of 360,000 active; inhibition, % at 18.8 µM;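 active = inhibition of the luminescence signal of 40% or more relative to plate controls, in a single-dose primary screen at 18.75 µM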
CF NFkB block = blocks PAF-induced NF-kB reporter in cystic fibrosis cells; KKLEB NF-kB-GFP reporter, GFP fluorescence overnight; inhibition, % at 5 µM; 0.86% of 360,000 active; AID 588850;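 active = at least 50% inhibition at 5 µM, scaled per plate between neutral and stimulator controls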;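 also: PAF is a Pseudomonas aeruginosa culture filtrate used as stimulus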
Peg3 prom inh-1 = inhibitors of Peg3 promoter; HeLa PEG-Prom luciferase reporter, luminescence, overnight; 1.7% of 360,000 active; inhibition, % at 20 µM;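 active = inhibition of at least 50% at 20 µM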
ABHD5 PLIN5 PPI = blocks binding of human ABHD5 to perilipin-5 | AID 602281 | 0.78% of 360,000 active | inhibition, % at 4 µM | Split G. princeps luciferase complementation, luminescence, 4 h | Q00G26+Q8WTS1;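 active = inhibition above the mean inhibition across every tested compound plus 3 SD, cut at about 22% in these data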
MITF TRPM1 inh = reduces MITF-dependent TRPM1 promoter luciferase signal. inhibition, % at 12.5 µM. SK-MEL-5 TRPM1 promoter luciferase, 24 h. AID 488899. 0.83% of 330,000 active;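 active = mean inhibition across replicates of 60% or more, whatever share of single replicates reaches that level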
Peg3 prom inh-2 = confirmation of Peg3 promoter inhibitors; shares compounds with Peg3 prom inh-1; HeLa PEG-Prom luciferase reporter, luminescence, overnight; inhibition, % at 20 µM; 84% of 1,300 active;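 active = at 20 µM dose, 40% or more inhibition averaged across four replicates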
ABHD5 PLIN5 conf = ABHD5-PLIN5 interaction inhibition, confirmed. shares compounds with ABHD5 PLIN5 PPI. biochemical ABHD5-PLIN5 interaction, luminescence. inhibition, % at 4 µM. 67% of 2,200 active. AID 651612; in the data active = inhibition above about 23%
HNF4 split-luc = HNF4 split-luciferase signal hit, counter-screen; 77% of 2,200 active; inhibition, % at 4 µM; shares compounds with ABHD5 PLIN5 PPI; HNF4 dimerization, luminescence, biochemical;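 active = mean inhibition across replicate wells exceeding the computed hit threshold, cut at about 13% in these data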;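 also: light from luciferase halves that rejoin when HNF4 fusion proteins dimerize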
Mdm2-MdmX confirm = Mdm2/MdmX (human) interaction inhibition, confirmed; shares compounds with HIF-2a inh; SaOS-2 split-luciferase Mdm2/MdmX complementation, luminescence; inhibition, % at 8 µM; 99% of 740 active; AID 504601;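 active = mean inhibition of the luminescence signal across two replicates at or above 26 percent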
HIF-2a conf = HIF-2a inhibition, single concentration confirmation; shares compounds with HIF-2a inh; 786-0 RCC cells, HIF-2a luciferase reporter luminescence, overnight; inhibition, % at 18.8 µM; 56% of 1,800 active; AID 651580;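 active = mean inhibition across four replicates of at least 40 percent at the single tested concentration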
HIF-1a cs = inhibits HIF-1a reporter, a counter-screen for HIF-2a inhibitors | inhibition, % at 18.8 µM | AID 651589 | MiaPaCa-2 HIF-1a luciferase reporter, desferoxamine, overnight | 72% of 1,800 active | shares compounds with HIF-2a inh;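 active = mean inhibition of the reporter signal across four replicates at the single tested dose of 50% or more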
Large screens that a line does not name were inactive (follow-up assays come after a bar, where shown). In the library only some 3.1% were active in any assay of this set; here they are far more common.

C=CCn1c(C)cc(C(=O)CN2C(=O)c3ccccc3S2(=O)=O)c1C	HIF-2a inh 94.5, Peg3 prom inh-1 93.5, MITF TRPM1 inh 94.1 | Peg3 prom inh-2 95.8 | Mdm2-MdmX confirm 74.5 | HIF-2a conf 99.0 | HIF-1a cs 104.0
NS(=O)(=O)c1ccc(N2C(=O)C3CC=CCC3C2=O)cc1 (stereo not given)	none (no result: MITF TRPM1 inh)
NC(=O)c1nsc(C(=O)N(c2cccc(O)c2)C(C(=O)NC2CCCC2)c2ccc(Cl)cc2)c1N (stereo not given)	none
CCCC(=O)NC(c1ccc(OC)cc1)c1ccc2cccnc2c1O (stereo not given)	Peg3 prom inh-1 55.2, MITF TRPM1 inh 72.7 | Peg3 prom inh-2 71.2 | Mdm2-MdmX confirm 85.7
Cc1oc(-c2ccc3c(c2)OCCO3)cc1C(=O)O	HIF-2a inh 81.0, Peg3 prom inh-1 96.0 | Peg3 prom inh-2 89.1 | HIF-2a conf 92.4 | HIF-1a cs 91.8
COc1cccc(/C=C/C(=O)Nc2ccc3nc4n(c(=O)c3c2)CCCC4)c1OC	none
COCCn1c(C)cc(C(=O)COc2ccc(C)nc2[N+](=O)[O-])c1C	HIF-2a inh 74.5, Peg3 prom inh-1 65.8 | Peg3 prom inh-2 72.3 | HIF-2a conf 76.5 | HIF-1a cs 85.1
CC(CCc1ccccc1)NC(=O)COC(=O)c1ccc(S(C)(=O)=O)c([N+](=O)[O-])c1 (stereo not given)	KKLEB cytotox -63.8, HIF-2a inh 50.5, CF NFkB block 91.4, Peg3 prom inh-1 102.2 | Peg3 prom inh-2 97.0 | Mdm2-MdmX confirm 102.5 | HIF-2a conf inactive | HIF-1a cs 96.8
O=C(NC1CCCCC1)C(c1cccnc1)N(C(=O)CCl)c1cccc(Cl)c1 (stereo not given)	KKLEB cytotox -63.3, HIF-2a inh 62.1, CF NFkB block 54.4, Peg3 prom inh-1 105.5, MITF TRPM1 inh 83.4 | Peg3 prom inh-2 99.0 | Mdm2-MdmX confirm 103.0 | HIF-2a conf 98.4 | HIF-1a cs 106.0
CN(C)c1ccc(Nc2nc(N)c3ccccc3n2)cc1	KKLEB cytotox -62.2, HIF-2a inh 47.2, Peg3 prom inh-1 62.9 | Peg3 prom inh-2 65.0 | HIF-2a conf 79.0 | HIF-1a cs inactive
CC(C)N1C(=O)S/C(=C/c2ccc3c(c2)n(C)c(=O)n3C)C1=O	none
CC12C=CC(=O)C=C1CCC1C2CCC2(C)C(C(=O)CO)CCC12 (stereo not given)	none
CCc1nc(SCC(=O)NC2CC2)c2c(C)c(C)sc2n1	none
Cc1ccc(N/C(N)=N/c2nc3c(c(=O)[nH]2)CCCC3)c(C)c1	none
O=C(O)c1ccc(N/N=C/c2ccc3c(c2)OCO3)cc1	HIF-2a inh 85.7, Peg3 prom inh-1 94.4, MITF TRPM1 inh 83.4 | Peg3 prom inh-2 81.8 | HIF-2a conf 89.6 | HIF-1a cs 88.1
COc1ccc2cc(C(=O)Nc3ccccc3)sc(=O)c2c1OC	none
CCOC(=O)N1CCN(CC(=O)Nc2ccccc2C(=O)Nc2ccccc2)CC1	none
COc1cccc(-c2nnn(CC(=O)N(C3CCCCC3)C3CCS(=O)(=O)C3)n2)c1 (stereo not given)	none (no result: MITF TRPM1 inh)
CCN1CCN(c2nc(S(=O)(=O)c3ccc(C)cc3)c(Cl)s2)CC1	none
Cc1cc(C(=O)CN2C(=O)c3ccccc3S2(=O)=O)c(C)n1C(C)C	HIF-2a inh 76.0, Peg3 prom inh-1 68.1 | Peg3 prom inh-2 74.1 | HIF-2a conf 86.0 | HIF-1a cs 82.0
